Measured values reported in the supplement of paper PMC3334620.
The full ranking holds about 33,000 sequences; the median of “E-score (-0.5 to 0.5)” is about -0.032, and the highest 2% start at about 0.36. Many of the other results were omitted from the sample, so the highest values are more common in it than they were.

These sequences were tested against T1, Sko1 (UniProt Q02100) (assay: PBM E-score (8-mer binding enrichment) (E-score (-0.5 to 0.5)); higher = stronger / more preferred TF binding). Conditions: protein concentration: 200 nM; construct: GST-full length.
T1 sequence: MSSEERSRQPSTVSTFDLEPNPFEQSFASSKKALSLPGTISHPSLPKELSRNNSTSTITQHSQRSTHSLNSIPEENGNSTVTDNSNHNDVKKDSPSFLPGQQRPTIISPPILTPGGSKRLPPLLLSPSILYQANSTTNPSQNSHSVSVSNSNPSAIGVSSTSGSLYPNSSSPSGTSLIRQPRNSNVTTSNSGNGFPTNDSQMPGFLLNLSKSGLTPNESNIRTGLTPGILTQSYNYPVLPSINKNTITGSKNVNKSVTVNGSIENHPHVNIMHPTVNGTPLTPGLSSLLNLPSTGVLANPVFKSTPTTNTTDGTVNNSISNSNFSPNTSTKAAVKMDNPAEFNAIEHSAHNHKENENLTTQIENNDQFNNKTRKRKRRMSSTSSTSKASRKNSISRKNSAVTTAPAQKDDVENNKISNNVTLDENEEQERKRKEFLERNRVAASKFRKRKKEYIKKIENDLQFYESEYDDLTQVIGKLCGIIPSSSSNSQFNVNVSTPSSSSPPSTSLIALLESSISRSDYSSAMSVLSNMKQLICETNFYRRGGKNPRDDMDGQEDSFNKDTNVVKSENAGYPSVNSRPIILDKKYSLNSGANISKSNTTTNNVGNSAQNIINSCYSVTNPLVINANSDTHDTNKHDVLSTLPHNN
Method: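 Universal 'all 10-mer' protein binding microarrays (Agilent AMADID 015681) probed with GST-tagged S. cerevisiae TFs (full-length or DBD) made by in vitro transcription/translation (PURExpress), about 100-200 nM. Bound TF was detected with fluorescent anti-GST. Each ungapped 8-mer (which stands for itself and its reverse complement) is scored by the PBM enrichment score (E-score), a modified Wilcoxon-Mann-Whitney statistic from -0.5 to +0.5, computed with the Universal PBM Analysis Suite. Scale: above 0.35 generally sequence-specific binding.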

| Sequence | PBM E-score |
| --- | --- |
| TGACATCA | 0.466 |
| AAGACGCT | -0.168 |
| ACCGTCAG | -0.0341 |
| GACTGGCC | -0.338 |
| CGTTATTA | 0.303 |
| AGGTGAGG | -0.192 |
| AATTGCGA | 0.0547 |
| ACGTGGAA | 0.311 |
| CCCGGTAA | -0.206 |
| AACATACG | 0.387 |
| CTTCCTAC | -0.225 |
| AGACATAA | 0.0234 |
| ACGTAGGG | 0.425 |
| ACTGCGTG | 0.131 |
| GGATTCTA | -0.0972 |
| AATACGTA | 0.482 |
| AACGTTCT | 0.167 |
| AGCTATAT | 0.172 |
| AAGTTCCA | -0.0591 |
| CACGTCTC | 0.134 |
| ACCGTAGT | -0.122 |
| CGCGTAAG | 0.352 |
| GCACCCGC | -0.0958 |
| ACGGAGCA | -0.116 |
| CTACGTTC | 0.272 |

| Sequence | PBM E-score |
| --- | --- |
| CTTACGGA | 0.0115 |
| GGTCAAAA | 0.096 |
| TCGTGTAA | 0.116 |
| AAGTATCT | 0.0671 |
| ATTACGTC | 0.492 |
| CGTCAGGA | 0.39 |
| CGTACGAA | 0.269 |
| CGCCACAG | -0.198 |
| TAACGTTA | 0.302 |
| AAGACGTA | 0.454 |
| ATACGCCC | -0.0909 |
| CTCCAAGA | -0.189 |
| CTGTACCC | -0.24 |
| ACGGCTCG | -0.0111 |
| CGACGTGC | 0.22 |
| GACATCAC | 0.382 |
| TTACGGAA | 0.246 |
| AACGCACG | 0.31 |
| ACCACGCC | -0.125 |
| CTGTCATA | 0.141 |
| GCGTCAGA | 0.364 |
| ATGCGTCC | -0.124 |
| CGATGACA | 0.283 |
| CACGTACG | 0.406 |
| ATCATAAA | 0.175 |

| Sequence | PBM E-score |
| --- | --- |
| CCGACGTA | 0.415 |
| GCGTCAAC | 0.302 |
| CATGACAA | -0.00914 |
| CAGACGTC | 0.322 |
| GCGCGTTA | 0.0431 |
| ATTGCCAC | -0.11 |
| ATAATAGC | 0.0417 |
| TAGGATGA | 0.136 |
| GCGATTAC | 0.144 |
| CAGACCTA | 0.125 |
| ATATTACG | 0.465 |
| CCCAGCGC | -0.229 |
| GACCACAA | -0.165 |
| CCCGTAGC | -0.291 |
| AGGGCCAG | -0.407 |
| TAATGAAA | 0.24 |
| CCGCAATA | 0.0923 |
| CGCGTAGA | 0.0669 |
| GTCATAGA | 0.406 |
| CCGCTCCG | -0.269 |
| GTTGCACA | 0.0444 |
| GTACGCAC | 0.303 |
| AGTCATCA | -0.103 |
| CTACGGAG | -0.193 |
| CGTAATGC | 0.454 |

| Sequence | PBM E-score |
| --- | --- |
| CTCGTCAA | 0.0618 |
| AGCTAGTG | -0.00092 |
| GTAATCTA | 0.394 |
| ACGTAAAA | 0.463 |
| GCCACGGA | -0.215 |
| ATTGCGTG | 0.419 |
| ATGTCACA | 0.324 |
| TACGTAAA | 0.484 |
| AATAACGC | 0.106 |
| CAAATTAG | 0.104 |
| AGTTACGC | 0.317 |
| GATTCGTA | 0.251 |
| AGGGTACT | -0.236 |
| AAGCACGA | 0.0735 |
| CAATTACC | 0.156 |
| AGGTCCAT | 0.0213 |
| CGACGAAG | 0.00357 |
| GGCGCACC | -0.36 |
| GCCGTCAA | -0.081 |
| GACCAGCA | -0.185 |
| ATGCGCCA | -0.00554 |
| CATTGTTA | 0.108 |
| TGCGTAAA | 0.404 |
| TAGTATAA | 0.24 |
| CACGTAGG | 0.396 |

| Sequence | PBM E-score |
| --- | --- |
| GAAGTATC | 0.0123 |
| CTACGTTA | 0.406 |
| CTGAATAC | 0.15 |
| AACACGTA | 0.459 |
| CTGCGTCA | 0.435 |
| GACTTTGC | -0.117 |
| CGACGTCC | 0.169 |
| AAGGATCC | -0.254 |
| ACGCAATA | 0.45 |
| CCGTAACG | -0.103 |
| TACGTGAA | 0.425 |
| AACGCAAG | 0.0717 |
| ACGCACAA | 0.262 |
| ATAATGAT | 0.278 |
| TACGCCTA | 0.208 |
| CACAGTGC | -0.182 |
| ATGCAAAC | 0.108 |
| GAGGGCGA | -0.265 |
| AACGTTTC | 0.199 |
| AAGCATAG | -0.128 |
| CCAGTCTA | -0.255 |
| GCAAAGAC | 0.00382 |
| AGGAGCCA | -0.258 |
| CTCCTTGA | -0.159 |
| AGCCTTTA | 0.0785 |

| Sequence | PBM E-score |
| --- | --- |
| CTGTCGGC | -0.148 |
| GTCGTAAC | 0.267 |
| CTTACGCA | 0.427 |
| ATTACGGG | 0.206 |
| AGGGCAAT | -0.231 |
| CGATGGAA | 0.106 |
| ATGGGTCG | -0.179 |
| ACTATGAC | 0.342 |
| ACGTGAGT | 0.331 |
| CTACGTAG | 0.449 |
| AAATGACA | 0.272 |
| ACGTTATG | 0.419 |
| ATACGTCG | 0.422 |
| CCAGAGAA | 0.0433 |
| ACCGTAAC | -0.135 |
| CGCAGTAC | 0.118 |
| AAATATTA | 0.295 |
| GTACGGCA | 0.0279 |
| GGGGCGGA | -0.338 |
| GCGTCAGC | 0.209 |
| ACATCATC | 0.43 |
| GCGTATTA | 0.333 |
| AAATTACC | 0.0333 |
| ACGTACTC | 0.432 |
| ATGGGGCA | -0.185 |

| Sequence | PBM E-score |
| --- | --- |
| CTCATGAC | 0.285 |
| ACGATAGT | 0.295 |
| ACTTTCAA | 0.0541 |
| AAACGTTA | 0.3 |
| CGGCATGA | 0.11 |
| CAGAAGAA | 0.0487 |
| GACGCACA | 0.36 |
| AGTGACGA | 0.419 |
| CGTAATCC | 0.405 |
| AGTGCGTG | 0.152 |
| AGACGTGA | 0.312 |
| CGTAAGAA | 0.349 |
| AGTCATGC | -0.0777 |
| CATTACCC | -0.0584 |
| ACGTTCGG | 0.0529 |
| TATCGTCA | 0.42 |
| ATTCCATG | -0.0675 |
| GGCGTACC | -0.0685 |
| ATGTAATG | 0.321 |
| AACCCACC | -0.0866 |
| GCTACGGA | -0.0597 |
| CGCCAGGC | -0.227 |
